# Experimental data published in the supplement of paper PMC10121225.
# Where a name gives a salt, the structure may show the parent alone.
# Tested on: hN + hpA co-culture (H1 iNGN2 human neurons + human primary astrocytes)
# Experiment: presynaptic density (SYNAPSIN1 puncta per MAP2 neurite area), Z-score vs DMSO controls; higher = more presynaptic puncta (synapse-promoting)
# Conditions: 3 µM; 72 h
# 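Further: immunostained co-cultures imaged by high-content microscopy, Z-score per plate against mean and SD of 0.1% DMSO wells, compounds added on differentiation day 18, analysed day 21.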
row,SMILES,presynaptic density (Z-score)
1,CCN(CC)C(=O)c1ccc(C2=CC3(CCNCC3)Oc3cccc(O)c32)cc1,-0.78
2,O=C(O)CNC(=O)c1c(O)c2ccccc2n(Cc2ccccc2)c1=O,0.0398
3,CCc1c(C(=O)C(N)=O)c2c(OCC(=O)O)cccc2n1Cc1ccccc1,0.584
4,O=C1CC[C@@]2(O)[C@H]3Cc4ccc(O)c5c4[C@@]2(CCN3CC2CC2)[C@H]1O5 [Naltrexone HCl],1.84
5,C[C@@]12N[C@@H](Cc3ccccc31)c1ccccc12 [(-)-MK 801 maleate],-0.122
6,O=c1[nH]c2ccc(Cl)cc2c(N[C@@H]2CN3CCC2CC3)c1-c1nc2ccccc2[nH]1,-2.58
7,CC[C@@H]1/C=C/C=C/C[C@H](C)[C@H](O)[C@](C)(O)C(=O)[C@H](C)[C@@H](O)[C@H](C)C(=O)[C@H](C)[C@@H](O)[C@H](C)/C=C/C(=O)O[C@H]2[C@@H](C)[C@@H](CC1)O[C@@]1(CC[C@@H](C)[C@@H](C[C@H](C)O)O1)[C@@H]2C [Oligomycin A],-1.28
8,Cc1sc2c(c1C)C(c1ccc(Cl)cc1)=N[C@@H](CC(=O)OC(C)(C)C)c1nnc(C)n1-2,2.8
9,"CN1CCc2cc3c(cc2C1C1OC(=O)c2c1ccc1c2OCO1)OCO3 (single isomer, unassigned; (+)) [(+)-Bicuculline]",-0.322
10,N[C@@H]1C[C@H]1c1ccccc1 [Tranylcypromine (2-PCPA) HCl],0.259
11,Cn1cc(C2=C(c3cn(C4CCN(Cc5ccccn5)CC4)c4ccccc34)C(=O)NC2=O)c2ccccc21 [Enzastaurin],0.0046
12,C[C@](O)(COc1ccc(C#N)cc1)C(=O)Nc1ccc(C#N)c(C(F)(F)F)c1,-0.892
13,CCOC(=O)c1cncn1[C@H](C)c1ccccc1 [Etomidate],0.377
